# Assay results as given in ChEMBL document CHEMBL2218924, “A broad activity screen in support of a chemogenomic map for kinase signalling research and drug discovery” (Biochem J, 2013).
# Legend:
# [1] = biological target: Ribosomal protein S6 kinase alpha-1 (Homo sapiens) (UniProt Q15418); conditions: at 1 µM
# [2] = biological target: Ribosomal protein S6 kinase alpha-1 (Homo sapiens) (UniProt Q15418); conditions: at 10 µM
# [3] = biological target: Ribosomal protein S6 kinase alpha-3 (Homo sapiens) (UniProt P51812); conditions: at 1 µM
# Ribosomal protein S6 kinase alpha-3 (Homo sapiens), sequence (P51812 whole entry): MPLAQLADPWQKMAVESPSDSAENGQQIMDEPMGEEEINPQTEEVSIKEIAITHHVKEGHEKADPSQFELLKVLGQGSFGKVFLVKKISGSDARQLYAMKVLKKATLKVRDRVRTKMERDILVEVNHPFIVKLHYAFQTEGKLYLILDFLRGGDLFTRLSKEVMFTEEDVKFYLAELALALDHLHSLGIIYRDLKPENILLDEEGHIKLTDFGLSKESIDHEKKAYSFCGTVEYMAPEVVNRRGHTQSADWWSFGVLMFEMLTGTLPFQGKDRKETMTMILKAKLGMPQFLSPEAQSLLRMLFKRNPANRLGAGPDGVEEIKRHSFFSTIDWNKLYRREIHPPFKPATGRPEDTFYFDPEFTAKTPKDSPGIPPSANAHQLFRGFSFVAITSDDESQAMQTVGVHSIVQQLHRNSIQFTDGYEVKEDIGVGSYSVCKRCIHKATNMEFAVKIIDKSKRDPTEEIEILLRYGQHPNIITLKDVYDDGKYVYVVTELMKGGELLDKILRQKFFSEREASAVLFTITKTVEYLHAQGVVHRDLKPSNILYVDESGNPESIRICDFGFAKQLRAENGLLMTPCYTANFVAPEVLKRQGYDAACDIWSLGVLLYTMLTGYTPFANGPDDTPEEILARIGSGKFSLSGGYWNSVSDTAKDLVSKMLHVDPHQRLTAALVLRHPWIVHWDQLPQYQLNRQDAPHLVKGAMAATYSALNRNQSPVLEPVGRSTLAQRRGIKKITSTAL
# [4] = biological target: Ribosomal protein S6 kinase alpha-3 (Homo sapiens) (UniProt P51812); conditions: at 10 µM
# [5] = biological target: Ribosomal protein S6 kinase alpha-2 (Homo sapiens) (UniProt Q15349); conditions: at 1 µM
# Ribosomal protein S6 kinase alpha-2 (Homo sapiens), sequence (Q15349 whole entry): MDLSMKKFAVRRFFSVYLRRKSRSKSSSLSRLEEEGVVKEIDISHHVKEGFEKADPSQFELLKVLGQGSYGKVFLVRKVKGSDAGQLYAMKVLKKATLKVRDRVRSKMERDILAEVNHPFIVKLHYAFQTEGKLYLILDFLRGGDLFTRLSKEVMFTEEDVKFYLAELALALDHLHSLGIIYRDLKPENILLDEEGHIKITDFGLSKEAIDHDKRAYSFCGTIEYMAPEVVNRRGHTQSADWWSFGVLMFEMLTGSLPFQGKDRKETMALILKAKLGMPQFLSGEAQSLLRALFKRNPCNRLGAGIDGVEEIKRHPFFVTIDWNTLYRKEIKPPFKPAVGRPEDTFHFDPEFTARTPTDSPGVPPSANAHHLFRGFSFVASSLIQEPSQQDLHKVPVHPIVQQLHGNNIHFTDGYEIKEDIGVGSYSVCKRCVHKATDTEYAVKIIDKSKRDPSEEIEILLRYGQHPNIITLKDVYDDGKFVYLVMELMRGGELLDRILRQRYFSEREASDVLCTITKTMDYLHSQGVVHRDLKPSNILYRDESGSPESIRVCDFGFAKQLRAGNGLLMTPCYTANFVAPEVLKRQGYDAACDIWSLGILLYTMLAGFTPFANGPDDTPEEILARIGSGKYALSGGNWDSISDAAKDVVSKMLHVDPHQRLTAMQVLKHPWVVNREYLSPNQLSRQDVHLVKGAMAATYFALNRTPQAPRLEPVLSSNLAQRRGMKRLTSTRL
# [6] = biological target: Ribosomal protein S6 kinase alpha-2 (Homo sapiens) (UniProt Q15349); conditions: at 10 µM
# [7] = biological target: Ribosomal protein S6 kinase alpha-6 (Homo sapiens) (UniProt Q9UK32); conditions: at 1 µM
# Ribosomal protein S6 kinase alpha-6 (Homo sapiens), sequence (Q9UK32 whole entry): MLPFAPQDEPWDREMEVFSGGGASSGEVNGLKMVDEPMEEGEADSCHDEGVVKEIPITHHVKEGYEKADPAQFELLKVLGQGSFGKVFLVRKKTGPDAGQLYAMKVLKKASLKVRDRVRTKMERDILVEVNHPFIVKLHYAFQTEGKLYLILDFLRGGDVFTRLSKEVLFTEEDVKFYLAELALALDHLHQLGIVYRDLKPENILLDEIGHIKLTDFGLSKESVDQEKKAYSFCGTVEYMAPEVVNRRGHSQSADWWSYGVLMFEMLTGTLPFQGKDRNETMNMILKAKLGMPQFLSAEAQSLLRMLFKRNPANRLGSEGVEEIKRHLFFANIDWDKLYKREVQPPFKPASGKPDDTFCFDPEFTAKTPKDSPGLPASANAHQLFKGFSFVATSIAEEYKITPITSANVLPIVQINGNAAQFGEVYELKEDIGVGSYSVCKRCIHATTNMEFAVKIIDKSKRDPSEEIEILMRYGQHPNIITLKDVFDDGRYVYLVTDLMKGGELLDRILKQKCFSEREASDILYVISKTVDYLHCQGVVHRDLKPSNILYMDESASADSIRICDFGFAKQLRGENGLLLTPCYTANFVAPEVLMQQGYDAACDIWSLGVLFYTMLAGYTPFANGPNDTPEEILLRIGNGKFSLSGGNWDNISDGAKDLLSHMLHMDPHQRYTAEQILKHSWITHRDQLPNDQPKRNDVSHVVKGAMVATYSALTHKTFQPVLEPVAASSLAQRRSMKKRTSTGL
# [8] = biological target: Ribosomal protein S6 kinase alpha-6 (Homo sapiens) (UniProt Q9UK32); conditions: at 10 µM
# [9] = biological target: Mitogen-activated protein kinase 14 (Homo sapiens) (UniProt Q16539); conditions: at 1 µM
# Mitogen-activated protein kinase 14 (Homo sapiens), sequence (Q16539 whole entry): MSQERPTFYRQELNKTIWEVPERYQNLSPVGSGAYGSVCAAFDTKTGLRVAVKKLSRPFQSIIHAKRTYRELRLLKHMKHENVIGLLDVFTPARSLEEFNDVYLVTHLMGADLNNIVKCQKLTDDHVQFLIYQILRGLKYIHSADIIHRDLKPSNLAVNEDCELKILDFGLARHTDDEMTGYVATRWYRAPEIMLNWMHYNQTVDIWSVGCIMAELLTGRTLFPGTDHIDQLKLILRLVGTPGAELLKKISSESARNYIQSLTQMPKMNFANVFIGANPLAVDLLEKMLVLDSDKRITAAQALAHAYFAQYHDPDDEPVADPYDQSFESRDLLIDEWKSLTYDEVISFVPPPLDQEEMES
# [10] = biological target: Mitogen-activated protein kinase 14 (Homo sapiens) (UniProt Q16539); conditions: at 10 µM
# Ribosomal protein S6 kinase alpha-1 (Homo sapiens), sequence (Q15418 whole entry): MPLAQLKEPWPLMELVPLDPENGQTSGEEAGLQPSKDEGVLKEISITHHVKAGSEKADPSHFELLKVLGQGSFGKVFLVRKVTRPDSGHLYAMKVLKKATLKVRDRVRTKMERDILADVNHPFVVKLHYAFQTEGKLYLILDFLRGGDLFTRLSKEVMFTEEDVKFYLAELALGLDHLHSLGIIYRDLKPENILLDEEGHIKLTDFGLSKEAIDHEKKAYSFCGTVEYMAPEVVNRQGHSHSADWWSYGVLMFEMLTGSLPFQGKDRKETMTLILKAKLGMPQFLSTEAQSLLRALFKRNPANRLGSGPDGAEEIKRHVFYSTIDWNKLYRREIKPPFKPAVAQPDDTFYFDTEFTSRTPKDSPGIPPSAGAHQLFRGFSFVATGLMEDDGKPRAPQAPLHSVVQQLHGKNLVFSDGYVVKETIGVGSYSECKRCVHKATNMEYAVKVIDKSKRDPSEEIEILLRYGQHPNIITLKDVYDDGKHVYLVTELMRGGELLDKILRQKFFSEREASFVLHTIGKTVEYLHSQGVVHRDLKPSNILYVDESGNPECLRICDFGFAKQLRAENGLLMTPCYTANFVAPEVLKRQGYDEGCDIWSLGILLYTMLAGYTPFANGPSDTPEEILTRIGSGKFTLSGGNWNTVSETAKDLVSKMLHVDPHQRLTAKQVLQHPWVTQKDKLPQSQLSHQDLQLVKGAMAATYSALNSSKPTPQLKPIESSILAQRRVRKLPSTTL
Structure (SMILES),residual activity [1],residual activity [2],residual activity [3],residual activity [4],residual activity [5],residual activity [6],residual activity [7],residual activity [8],residual activity [9],residual activity [10]
Cc1cc(C)c(/C=C2\C(=O)Nc3ccccc32)[nH]1,51%,11%,26%,5%,27%,4%,38%,17%,79%,98%
O=C1NC(=O)C(c2cn(CCCO)c3ncccc23)=C1c1cnccn1,98%,99%,41%,45%,63%,55%,83%,65%,82%,92%
COc1cc2nccc(Oc3ccc(NC(=O)Nc4cc(C)on4)c(Cl)c3)c2cc1OC,105%,77%,60%,35%,–,–,99%,–,–,–
COc1cc2c(cc1OC)-c1n[nH]c(Nc3cccc(F)c3)c1C2,112%,79%,63%,39%,–,63%,105%,–,69%,44%
O=C(CCCc1ccc(-c2ccccc2F)cc1)Nc1ccc(O)cc1,90%,89%,111%,129%,97%,86%,104%,96%,91%,59%
O=C1Nc2ccc(Cl)cc2/C1=C/c1cc(Cl)c(O)c(Cl)c1,94%,29%,68%,20%,88%,36%,77%,55%,54%,10%
CCN(CC)CCNC(=O)c1c(C)[nH]c(/C=C2\C(=O)Nc3ccc(Cl)cc32)c1C,11%,2%,11%,1%,9%,1%,14%,9%,82%,52%
CSc1nc(-c2ccc(F)cc2)c(-c2ccnc(NC(C)c3ccccc3)c2)[nH]1 (stereo not given),82%,74%,81%,50%,40%,42%,86%,69%,-1%,0%
CC(C)c1nn(-c2c(Cl)cccc2Cl)c2nc(Cc3ccc(OCCO)cc3)[nH]c(=O)c12,105%,56%,46%,29%,88%,47%,71%,49%,92%,82%
NC(=O)Nc1sc(-c2ccc(F)cc2)cc1C(N)=O,85%,33%,33%,9%,30%,7%,–,–,91%,77%
O=C(Nc1ccc(Cl)cc1)c1ccccc1NCc1ccncc1,129%,–,–,–,–,–,–,–,–,–
COc1ccc(CNC(=O)Nc2ncc([N+](=O)[O-])s2)cc1,136%,109%,–,–,–,–,–,–,–,–
CCCC(=O)Oc1ccc2[nH]c(C(=O)c3cc4ccccc4[nH]3)cc2c1,129%,99%,122%,93%,102%,90%,–,–,79%,81%
Nc1ncnc2c1c(-c1ccc(Oc3ccccc3)cc1)cn2C1CCCC1,123%,39%,65%,37%,106%,69%,91%,76%,86%,63%
CC(C)(C)n1nc(Cc2cccc3ccccc23)c2c(N)ncnc21,107%,65%,112%,80%,99%,85%,113%,77%,41%,7%
COc1ccc2c(c1)c(C1=C(c3c[nH]c4ccccc34)C(=O)NC1=O)cn2CCCN(C)C,6%,1%,2%,-1%,0%,-2%,4%,2%,–,–
O=S(=O)(NCCNC/C=C/c1ccc(Br)cc1)c1cccc2cnccc12,53%,24%,26%,6%,70%,13%,18%,9%,–,–
O=C(c1cc2cc(O)ccc2[nH]1)c1cc2cc(O)ccc2[nH]1,40%,9%,30%,4%,13%,2%,26%,10%,75%,73%
c1ccc(-c2cnc(Nc3ccc(OCCN4CCCC4)cc3)s2)cc1,121%,66%,56%,36%,–,–,72%,58%,–,–
CCCCc1c(-c2ccc(OC)cc2)[nH]c2nccnc12,122%,109%,55%,52%,70%,70%,89%,100%,–,–
Cn1c2ccccc2c2c3c(c4c5ccccc5n(CCC#N)c4c21)CNC3=O,7%,4%,1%,1%,0%,-1%,4%,4%,–,–
O=c1cc(N2CCNCC2)oc2c(-c3ccccc3)cccc12,124%,96%,51%,36%,–,104%,–,89%,101%,98%

Structure (SMILES),residual activity [1],residual activity [2],residual activity [3],residual activity [4],residual activity [5],residual activity [6],residual activity [7],residual activity [8],residual activity [9],residual activity [10]
CN(C)S(=O)(=O)c1ccc2c(c1)/C(=C/c1cc3c([nH]1)CCCC3)C(=O)N2,95%,95%,61%,42%,36%,17%,84%,89%,87%,86%
Oc1cccc(-c2nc(N3CCOCC3)c3oc4ncccc4c3n2)c1,141%,98%,70%,64%,–,–,–,–,–,–
O=c1cc(N2CCOCC2)oc2c1ccc1ccccc12,108%,97%,57%,46%,109%,99%,110%,101%,100%,92%
Nc1n[nH]c2nc3ccccc3nc12,118%,87%,65%,54%,93%,77%,83%,71%,90%,97%
COc1ccc(COc2ccc(Cc3cnc(N)nc3N)cc2OC)cc1,131%,109%,64%,64%,–,71%,110%,116%,–,99%
Nc1nc(Nc2ccc(S(N)(=O)=O)cc2)nn1C(=O)c1c(F)cccc1F,28%,8%,32%,8%,19%,4%,27%,2%,–,–
O=C1NC(=O)C(c2c[nH]c3ccccc23)=C1c1c[nH]c2ccccc12,22%,3%,27%,3%,5%,0%,9%,1%,98%,73%
O=C1NC(=O)c2c1c1c3ccccc3[nH]c1n1cncc21,58%,43%,57%,24%,33%,15%,37%,36%,93%,87%
Nc1ncnc2[nH]nc(Nc3ccc(F)cc3)c12,106%,64%,42%,24%,59%,17%,48%,30%,78%,47%
O=C1NC(=O)C(c2cn(CCCn3ccnc3)c3ccccc23)=C1Nc1ccccc1,8%,1%,3%,1%,0%,-1%,5%,2%,62%,78%
Fc1ccc(-c2nc3n(c2-c2ccncc2)CCS3)cc1,73%,81%,64%,52%,–,–,–,92%,16%,3%
Nc1ncnc2c1cnn2-c1ccccc1,–,88%,–,–,–,84%,–,–,83%,–
O=C(c1ccccc1)c1ccc(N2CCOCC2)cc1O,96%,85%,45%,38%,–,–,–,130%,79%,83%
CCN1/C(=C/C(C)=O)Sc2ccc(OC)cc21,–,–,–,–,77%,57%,–,–,–,–
CN([C@@H](Cc1ccc(OS(=O)(=O)c2cccc3cnccc23)cc1)C(=O)N1CCN(c2ccccc2)CC1)S(=O)(=O)c1cccc2cnccc12,–,–,–,–,99%,99%,–,–,–,–
O=C(NC(NC(=S)Nc1ccc(F)c([N+](=O)[O-])c1)C(Cl)(Cl)Cl)C(c1ccccc1)c1ccccc1 (stereo not given),–,–,–,–,–,–,80%,94%,–,–
COc1ccc(-c2cnc3c(-c4ccsc4)cnn3c2)cc1,–,–,67%,51%,–,–,100%,136%,81%,–
COc1ccc(Cl)cc1NC(=O)Nc1cc(C)nc2ccccc12,–,–,–,–,–,–,–,–,82%,91%
O=C1Cc2c([nH]c3ccc(Br)cc23)-c2ccccc2N1,78%,77%,–,–,12%,9%,–,–,–,–
O=C1C(Cl)=C(N2C(=O)CCC2=O)C(=O)c2ccccc21,120%,131%,73%,75%,–,–,92%,99%,86%,92%
CCOc1nc(NC(=O)Cc2cc(OC)ccc2OC)cc(N)c1C#N,–,–,–,–,–,71%,–,–,–,–
N#Cc1c(NC(=O)c2cccc3ccccc23)sc2c1CCCC2,–,94%,49%,51%,–,–,92%,90%,–,–

Structure (SMILES),residual activity [1],residual activity [2],residual activity [3],residual activity [4],residual activity [5],residual activity [6],residual activity [7],residual activity [8],residual activity [9],residual activity [10]
NC(=O)c1cccc(-c2cc(Nc3ccc(OC(F)(F)F)cc3)ncn2)c1,–,94%,57%,40%,–,–,–,–,–,–
CC(C)(C)c1nc2c3ccc(F)cc3c3c(=O)[nH]ccc3c2[nH]1,65%,55%,–,–,25%,7%,42%,37%,73%,69%
COc1cc2nccc(Oc3ccc(NC(=S)NC(=O)c4ccccc4C)cc3)c2cc1OC,96%,81%,70%,19%,–,–,88%,123%,82%,68%
NCCNc1ncc(C(N)=O)c(Nc2cccc(C(F)(F)F)c2)n1,116%,59%,–,35%,82%,29%,–,–,–,–
O=C1Nc2ccccc2/C1=C\c1c(Cl)[nH]c2ccccc12,–,–,60%,25%,–,44%,51%,33%,–,45%
N#C/C(=C\c1ccc(O)c(O)c1)C(=O)NCc1ccccc1,–,102%,67%,45%,122%,–,–,–,72%,102%
O=c1cc(N2CCOCC2)oc2c(-c3ccccc3)cccc12,138%,–,69%,55%,–,–,–,–,–,–
O=C(O)/C=C/c1cc(Br)c(Br)c(Br)c1Br,110%,89%,59%,43%,–,–,–,–,77%,90%
COc1cc2ncnc(Nc3cccc(Cl)c3)c2cc1OC,–,–,102%,59%,87%,47%,123%,64%,56%,25%
CC(C)[C@H](CO)Nc1nc(Nc2cc(N)cc(Cl)c2)c2ncn(C(C)C)c2n1,32%,6%,–,–,–,–,18%,6%,–,95%
O=c1c(-c2ccc(F)cc2)c(-c2ccncc2)[nH]n1-c1ccc(Cl)cc1,–,–,–,–,–,–,–,–,3%,0%
NC(=O)c1ccc(-c2nc(-c3ccc4c(c3)OCCO4)c(-c3ccccn3)[nH]2)cc1,–,–,56%,53%,–,–,90%,–,77%,37%
CCCCc1c(-c2ccc(O)cc2)[nH]c2nccnc12,–,–,42%,29%,68%,44%,86%,84%,100%,88%
CC(C)N(CCC(=O)c1ccc2ccccc2c1)Cc1ccccc1,–,–,54%,52%,–,–,–,–,81%,79%
CCOC(=O)c1c(C)[nH]c(/C=C2\C(=O)Nc3ccccc32)c1C,–,–,88%,75%,72%,77%,88%,90%,–,–
Cn1sc(=O)n(Cc2ccccc2)c1=O,–,–,49%,65%,99%,97%,95%,93%,87%,87%
O=S(=O)(c1cccc2cnccc12)N1CCCNCC1,84%,47%,–,–,–,–,85%,49%,–,–
Nc1nccc(-c2c(-c3ccc(F)cc3)ncn2C2CCNCC2)n1,–,–,54%,36%,83%,50%,–,70%,–,–
O=C(Nc1nc2ccccc2n1CCN1CCOCC1)c1cccc([N+](=O)[O-])c1,–,–,104%,83%,–,–,108%,80%,–,–
O=C1Cc2c([nH]c3ccc([N+](=O)[O-])cc23)-c2ccccc2N1,–,–,56%,34%,38%,22%,64%,38%,–,–
N#C/C(=C1/Nc2ccccc2S1)c1ccnc(NCCc2cccnc2)n1,–,–,–,–,–,–,63%,63%,76%,41%
